Measurements reported in PubChem BioAssay AID449762 (Southern Research Specialized Biocontainment Screening …, 2010).
Hit rate of the full screen: of about 330,000 compounds, about 1,900 (0.58%) were called active. Another 4% or so got no clear call; they are omitted. These entries were drawn from the full list. Potency and affinity values are given separately. Values without a mark were called inactive. Cut-off read from the data, not from the text of the source: inconclusive = inhibition above about 70% without an active follow-up result; inactive = below that.

Assay: M. tuberculosis growth inhibition, HTS (AID 449762);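 note: bacterial growth assessed after seven days of incubation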
Settings: M. tuberculosis H37Rv growth inhibition, 7H9 media; at 25 µM; stronger effect = higher value

Row | Compound | inhibition [%]
1 | Cc1ccc(-c2noc(CCC(=O)N3CCCc4ccccc43)n2)cc1 | 6.56
2 | CCOC(=O)c1c(NC(=O)COC(=O)Cc2n[nH]c(=O)c3ccccc23)sc(C(=O)NC)c1C | -12.1
3 | O=[N+]([O-])c1cccc(-c2nc(-c3cccs3)c(-c3cccs3)[nH]2)c1 | 1.58
4 | O=[N+]([O-])c1cccc(-c2nc(-c3ccccc3)c(-c3cccs3)[nH]2)c1 | 1.45
5 | CC1=NN(c2ccccc2)C(=O)/C1=C/c1ccc[nH]1 | 1.35
6 | CN(C)c1ccc(C=C2C(=O)OC(C)(C)OC2=O)cc1 | 2.97
7 | COc1cc2cc(Oc3ccc4ccc(=O)oc4c3)c(=O)oc2cc1O[C@@H]1O[C@H](CO)[C@@H](O)[C@H](O)[C@H]1O | -3.36
8 | CC(C)(C)C1CCC2(CC1)Nc1cccc3cccc(c13)N2 | 28.8
9 | c1cc2c3c(cccc3c1)NC1(CCCCC1)N2 | -8.51
10 | Cc1cc(C(=O)N2CCN(Cc3ccccc3)CC2)on1 | 4.33
11 | CN1C(=O)N(C)C2(c3ccccc3)Nn3c(s/c(=C/c4ccccc4F)c3=O)=NC12c1ccccc1 (stereo unspecified) | 1.37
12 | CCCC(C)C(=O)Nc1ccccc1C(=O)OCC (stereo unspecified) | -6.12
13 | CC1=C(C#N)C(c2cccnc2)C2=C(CC(c3ccc(Cl)cc3)CC2=O)N1 (stereo unspecified) | 49.6
14 | COc1ccc(C2C(C#N)=C(C)NC3=C2C(=O)CC(C)(C)C3)cc1 (stereo unspecified) | 2.98
15 | Cc1ccc(C[n+]2ccccc2)cc1 | -0.58
16 | Cc1nc2ccccn2c1P(=Nc1ccccc1)(N(C)C)N(C)C | -7.51
17 | COC(=O)[C@@H]1C[C@@]2(O)[C@@H](O)[C@@H](O)[C@@H](O)C[C@H]2N1Cc1ccc(C(F)(F)F)cc1 | -13
18 | CCOC(=O)c1ccc(-c2c(-c3cc(OC)c(OC)c(OC)c3)noc2C)cc1F | 8.43
19 | CCOC(=O)c1ccc(-c2c(-c3ccc4c(c3)OCO4)noc2-c2ccsc2)cc1F | 7.75
20 | CCCOc1ccc(N2CC(C(=O)Nc3ncccc3C)CC2=O)cc1 (stereo unspecified) | 25.7
21 | O=C1CCc2cc(S(=O)(=O)NC(Cc3ccccc3)C(=O)NCCC3=CCCCC3)ccc2N1 (stereo unspecified) | -6.41
22 | COc1ccccc1Cn1c(=S)[nH]c2cc(C(=O)NCC3CCCO3)ccc2c1=O (stereo unspecified) | 2.37
23 | CC(=O)Nc1scc(C)c1-c1nc2ccccc2s1 | 26

Row | Compound | inhibition [%]
24 | CC(=O)N1CCc2c(sc(NC(=O)C3CC3)c2-c2nc3ccccc3s2)C1 | 15.3
25 | Cc1ccccc1NC(=O)Cn1c(C)nc2ccc(NC(=O)C3CC3)cc2c1=O | 2.87
26 | NS(=O)(=O)c1ccc(N2N=C(c3ccccc3)CC2c2ccc(F)cc2)cc1 (stereo unspecified) | 12.8
27 | NS(=O)(=O)c1ccc(N2N=C(c3ccccc3)CC2c2ccccc2)cc1 (stereo unspecified) | 16.9
28 | O=C(O)c1ccccc1C(=O)NCCc1c(C(=O)O)[nH]c2ccc(Cl)cc12 | 7.67
29 | COc1cccc(NC(=O)CSc2nc3ccccc3c(=O)n2CCCC(=O)NCCCN2CCOCC2)c1 | -10.7
30 | CCOC(=O)c1ccc(NC(=S)NCCc2ccc(OC)c(OC)c2)cc1 | 47.4
31 | CCOC(=O)c1ccc(NC(=O)Nc2ccc(F)cc2)cc1 | 0.77
32 | O=C(O)C1CCN(c2ccc(S(=O)(=O)N3CCOCC3)cc2[N+](=O)[O-])CC1 | -9.82
33 | Cn1cnc(C(=O)NC2CCN(C(=O)OC(C)(C)C)CC2)c1C(=O)NC1CCN(C(=O)OC(C)(C)C)CC1 | -7.54
34 | CCn1c(N2CCN(C(=O)/C=C/c3ccccc3)CC2)nc2ccccc21 | 6.08
35 | CC(C)Cn1c(N2CCN(C(=O)c3cccs3)CC2)nc2ccccc21 | -9
36 | CSc1nc2ccccc2n1CC(=O)Nc1c(C)n(C)n(-c2ccccc2)c1=O | -4.84
37 | CCOc1ccc(CN2C(=O)c3ccccc3C2C(=O)NC(C)CC)cc1OC (stereo unspecified) | 2.03
38 | O=C(NCc1ccco1)c1ccc(-c2ccccc2Cl)o1 | -1.96
39 | COc1ccc(CCC(=O)OC(C)C(=O)c2ccc(C)cc2)cc1 (stereo unspecified) | -2.54
40 | Cc1noc2ncnc(Sc3c(Cl)cccc3Cl)c12 | 47.8
41 | COc1ccc(Sc2ncnc3onc(C)c23)cc1 | 3.37
42 | O=C(O)/C=C/C(=O)Nc1ccccc1-c1ccccc1NC(=O)/C=C/C(=O)O | 3.08
43 | CCn1nc(C)c(CCC(=O)O)c1C | 4.75
44 | Cc1ccc(/C=C/C(=O)OCC(=O)NCCc2ccc(S(N)(=O)=O)cc2)o1 | -0.03
45 | COc1ccc(/C=N/Nc2ncnc3scc(-c4ccccc4)c23)cc1OC | -0.49
46 | COc1cccc(/C=N/Nc2ncnc3scc(-c4ccccc4)c23)c1OC | 8.3

Row | Compound | inhibition [%]
47 | CC1CCCCN1C(=O)Nc1ccccc1Cl (stereo unspecified) | -0.25
48 | O=S(=O)(c1ccc(S(=O)(=O)N2CCN3CCCC3C2)cc1)N1CCCC1 (stereo unspecified) | -15.1
49 | CCOC(=O)c1sc(NC(=O)CSc2nc3ccccc3s2)c(C(=O)OCC)c1C | 12.6
50 | CCc1c(O)cc2n(c1=O)-c1ccc(Cl)cc1C2(C)C | -2.84
51 | Cc1c(O)cc2n(c1=O)-c1ccc(Cl)cc1C2(C)C | -11.1
52 | Cc1ccsc1C1Nc2ccc3ncccc3c2C2=C1C(=O)CCC2 (stereo unspecified) | 2.32
53 | O=C(Nc1ccc(Cl)cn1)Nc1ccccc1F | -4.27
54 | C=CCn1c(=NC(=O)c2cc(Cl)sc2Cl)sc2cc(S(N)(=O)=O)ccc21 | -3.02
55 | COCCn1c(=NC(=O)c2cc(Cl)sc2Cl)sc2cc(S(N)(=O)=O)ccc21 | -0.08
56 | Oc1ccccc1CN1CCN(C(O)(c2ccccc2)c2ccccc2)CC1 | 12.9
57 | N/C(=N\OC(=O)c1cc(Cl)ccc1Cl)c1ccccn1 | 30
58 | COc1cc(OC)c(C(=O)O/N=C(\N)c2ccccn2)cc1OC | 7.81
59 | C=CC[C@@H](CC(=O)N[C@@H](CO)Cc1ccccc1)C(=O)N[C@H](COC(=O)[C@@H](CC=C)Cc1ccc(F)cc1)C(C)(C)C | -11
60 | CCc1ccc(/C=C2/C(=O)N(CC)C(=S)N2C)s1 | 12.3
61 | CCc1ccc(/C=C2/C(=O)N(c3ccccc3)C(=S)N2CC(=O)OC)s1 | 10.2
62 | O=c1cc(CSc2ccc([N+](=O)[O-])cc2)nc2sccn12 | -11.9
63 | CCN(CC)CCCNC(=O)c1cc2c(Cl)nc3ccccc3c2s1 | 5.92
64 | O=C(NCCCN1CCCC1)c1cc2c(Cl)nc3ccccc3c2s1 | 9.47
65 | O=[N+]([O-])c1ccc(C(=S)N2CCN(Cc3ccccc3)CC2)cc1 | 6.67
66 | CCCCOC(=O)Nc1ccc(S(=O)(=O)Nc2cc(C)nc(C)n2)cc1 | 50.1
67 | CCCCOC(=O)Nc1ccc(S(=O)(=O)Nc2nc(C)cc(C)n2)cc1 | 0.81
68 | O=C(CSC(=S)N1CCCCC1)c1ccccc1 | 69.2
69 | Cc1oc2cc(O)ccc2c(=O)c1-c1cnn(-c2ccccc2)c1 | -3.21

Row | Compound | inhibition [%]
70 | O=c1c(-c2ccc(O)cc2)coc2cc(O)ccc12 | 3.16
71 | CCc1ccc(-c2cc(C(=O)Nc3c(C)n(C)n(-c4ccccc4)c3=O)c3ccccc3n2)s1 | 5.93
72 | Cc1[nH]n(-c2ccccc2)c(=O)c1/C=N/N(c1ccccc1)c1ccccc1 | 62.4
73 | CCC(=O)N/C(N)=N/c1nc(C)c2cc(C)c(C)cc2n1 | 7.41
74 | Cc1ccc2nc(N=C(N)N)nc(C)c2c1 | 12.5
75 | CCCC(=O)N/C(N)=N/c1nc(C)c2cc(C)ccc2n1 | 45.9
76 | Cc1cc2nc(/N=C(\N)NC(=O)N3c4ccccc4Sc4ccccc43)nc(C)c2cc1C | -0.79
77 | COc1ccc(C(=O)Nc2cnccn2)cc1[N+](=O)[O-] | -6.82
78 | O=C(CCN1C(=O)c2ccccc2C1=O)Nc1nc2ccccc2s1 | 10.8
79 | NC(=O)[C@@H]1CC2(CC(c3cccc(NC(=O)[C@H]4CCC(=O)N4)c3)=NO2)CN1C(=O)COc1ccc(Cl)cc1 (stereo partly specified) | 0.87
80 | Cc1cccc(C(=O)Nc2cccc3cccnc23)c1 | 25.4
81 | O=C(CSCc1ccccc1Cl)Nc1c[nH]c(=O)[nH]c1=O | 1.55
82 | CC(O)CNc1nc2c(c(=O)n(Cc3ccc(Cl)c(Cl)c3)c(=O)n2C)n1C (stereo unspecified) | 6.85
83 | Cn1c(NCC(O)c2ccccc2)nc2c1c(=O)n(Cc1ccc(Cl)cc1)c(=O)n2C (stereo unspecified) | 48.9
84 | CCOC(=O)c1ccc(COC(=O)CNC(=O)CNC(=O)Cc2ccccc2)cc1 | -12.4
85 | COc1cc(OC)c(NC(=O)CCCNC(=O)Cn2cnc3sc(C)c(C)c3c2=O)cc1Cl | -3.56
86 | CCN(CC(=O)Nc1ccc(NC(C)=O)cc1)C(=O)c1ccccc1SCC(=O)N1CCCC1 | 6.02
87 | O=C(NCCOc1ccccc1F)c1cccc(S(=O)(=O)N2CCN(c3ccccc3)CC2)c1 | 4.44
88 | c1ccc(-c2ccc3ccccc3n2)cc1 | -0.21
89 | c1ccc2nc(-c3ccncc3)ccc2c1 | -14.1
90 | Cc1cc(C)c(C#N)c(SCC(=O)c2cc(C)n(CCc3ccccc3)c2C)n1 | -0.68
91 | O=C(NCCCN1CCOCC1)c1ccc(Sc2ccc(F)cc2)c([N+](=O)[O-])c1 | -0.04
